# From PubChem
# Only some compounds are listed: those with a hit (about 31% of all), similar ones and a draw of the others.
# CYP2C9 inhib: inhibitors of human CYP2C9. CYP2C9 Supersomes, luciferin-H conversion, luminescence. inhibition, % at 5 µM. P11712. 96,000 tested, 20% active;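 active = blocking of liver enzyme CYP2C9 beyond about 50% at 5 µM, limit read from the data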
# CYP2C19 inhib: blocks human cytochrome P450 2C19; CYP2C19 Supersomes, luciferin-H EGE luminescence, 30 min; inhibition, % at 5 µM; 96,000 tested, 21% active;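 active = CYP2C19 inhibition above a set limit at 5 µM in the primary screen, cut at about 50% in these data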
# Target sequence (P33261 whole entry, looked up): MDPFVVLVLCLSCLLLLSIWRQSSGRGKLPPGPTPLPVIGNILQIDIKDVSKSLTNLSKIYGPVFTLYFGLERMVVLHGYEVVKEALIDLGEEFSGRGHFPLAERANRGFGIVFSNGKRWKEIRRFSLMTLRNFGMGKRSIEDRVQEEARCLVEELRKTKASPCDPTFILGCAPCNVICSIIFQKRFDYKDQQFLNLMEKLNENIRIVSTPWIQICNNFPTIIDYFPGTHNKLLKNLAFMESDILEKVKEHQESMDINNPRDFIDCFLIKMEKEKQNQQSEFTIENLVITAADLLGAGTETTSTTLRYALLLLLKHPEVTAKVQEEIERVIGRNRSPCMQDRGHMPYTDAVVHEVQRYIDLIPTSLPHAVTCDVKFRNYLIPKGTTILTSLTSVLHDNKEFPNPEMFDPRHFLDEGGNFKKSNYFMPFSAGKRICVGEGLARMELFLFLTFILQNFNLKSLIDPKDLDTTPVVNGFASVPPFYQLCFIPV
# CYP2C19 activ: increases human CYP2C19 enzyme activity; 96,000 tested, under 10 active; P33261; recombinant CYP2C19, luciferin-H EGE luminescence; stronger effect = higher value; 0 = fully inhibited enzyme, 1 = untreated enzyme; activation factor at 5 µM; AID 1025;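 active = activation factor of at least 2 at 5 µM in the primary screen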
# CYP2C9 activ: activators of human CYP2C9; P11712; recombinant CYP2C9, luciferin-H conversion, luminescence; stronger effect = higher value; factor 1 = untreated enzyme, 0 = blocked; activation factor at 5 µM; 96,000 tested, 1.4% active; AID 1024;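 active = activation factor of 2 or more for CYP2C9 at a 5 µM dose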
# Numbers stand for hits; – = inactive.
SMILES,CYP2C9 inhib,CYP2C19 inhib,CYP2C19 activ,CYP2C9 activ
CCS(=O)CCSc1nc2ccccc2s1 (stereo not given),–,–,–,–
O=C(Nc1cccc2ccccc12)c1ccc(Br)o1,–,–,–,–
Nn1c(SCC(=O)NC2CCCc3ccccc32)nnc1-c1cccs1 (stereo not given),–,–,–,–
Cc1ccc2nc(NC(=O)CSc3nc4ccccc4o3)sc2c1,55,–,–,–
O=C(OCn1nnc2ccccc2c1=O)C1CCCCC1,53.2,72.1,–,–
CC(C)c1ccc(N(CC(=O)NCCSC(C)(C)C)S(C)(=O)=O)cc1,–,61.4,–,–
c1cnc(Oc2ccc(-c3nnco3)cc2)cn1,–,53.5,–,–
COc1ccc(C(c2c(O)ccc3ccccc23)N2CCOCC2)c(OC)c1 (stereo not given),93,87,–,–
O=C1NCCCC1C(=O)N/N=C/c1ccccc1 (stereo not given),–,–,–,–
CS(=O)(=O)N1CCN(C/C=C/c2ccccc2)CC1,–,–,–,–
CC(=O)Nc1ccccc1OCc1nnc(-c2cccs2)o1,–,–,–,–
CCSc1ccccc1C(=O)N1CCN(c2ccccc2F)CC1,57.8,53.6,–,–
Cc1cccc(NC(=S)NNC(=O)c2nn(C)cc2Cl)c1,–,61,–,–
COc1ccc(NC(=O)c2ccco2)cc1NC(=O)c1cccnc1,–,–,–,–
COc1ccc(S(=O)(=O)Nc2c(C)ccc3nsnc23)cc1OC,–,69,–,–
Cn1c(=O)n(C)c2cc(NC(=O)CSc3nnc(-c4ccccc4O)n3-c3ccccc3)ccc21,–,–,–,–
C=CCc1ccccc1OCC(O)CN(CC)CC (stereo not given),–,–,–,–
Cc1ccc2[nH]c(=O)c(CN(CCCO)S(=O)(=O)c3cccc4nsnc34)cc2c1,88,–,–,–
COc1ccc(NC2CC(=O)N(c3cccc(C)c3)C2=O)cc1 (stereo not given),–,59.9,–,–
O=C(Cc1ccccc1)Nc1cccc(-c2nnc(-c3ccco3)o2)c1,79.0,84.4,–,–
COc1ccc(N2C(=O)CSC2c2ccc3c(c2)OCO3)cc1 (stereo not given),–,89.0,–,–
CCC(C)C(NC(=O)c1ccccc1NC(=O)c1ccc(OC)cc1)C(=O)NCc1ccco1 (stereo not given),89,76,–,–
O=C(NCCc1ccc(Cl)cc1)C1CCC(=O)N1C1CCCC1 (stereo not given),–,–,–,2.3
ON1C(c2ccccc2)CC2(O)c3nonc3CCC12 (stereo not given),–,–,–,–
Cc1ccc(S(=O)(=O)c2ccc(Cl)cc2)cc1S(=O)(=O)N1CCN(C)CC1,–,–,–,–
SMILES,CYP2C9 inhib,CYP2C19 inhib,CYP2C19 activ,CYP2C9 activ
O=C(NCC(F)(F)F)Nc1ncccn1,–,–,–,–
CCOC(=O)Oc1ccc2c(c1)C(C)=CC(C)(C)N2C(=O)OCC,–,56,–,–
CCOC(=O)c1cc(C(=O)Nc2cccc(C)c2)nn1C,–,–,–,–
CCCc1nc(SCC(=O)N2c3ccccc3CC2C)c2c(C)c(C)sc2n1 (stereo not given),94,64,–,–
CCOc1ccc(NC(=O)CN(C)c2ccc(S(=O)(=O)N(C(C)C)C(C)C)cn2)cc1OCC,57,–,–,–
O=S(=O)(Nc1ccc(N2CCOCC2)cc1)c1ccccc1,84.3,99.1,–,–
O=S(=O)(c1ccc(Br)s1)N1CCC(Cc2ccccc2)CC1,56,–,–,–
c1cncc(-c2nc3ccccn3c2Nc2ccc3c(c2)OCCO3)c1,–,–,–,–
CCCCCCn1c(=O)c(F)cn(Cc2ccc(OC)c([N+](=O)[O-])c2)c1=O,60.5,–,–,–
Cc1cc(C)cc(OCC(=O)OCC(=O)c2c(N)n(C)c(=O)n(C)c2=O)c1,–,–,–,–
O=C(Nc1ccncc1)c1cn(-c2ccccc2)nc1-c1cccs1,93,94,–,–
Cn1nnc(NCc2cc(Br)ccc2OCc2cccs2)n1,–,–,–,–
CC1(C)Cc2ccccc2-c2nnc(SCC(=O)Nc3ccc4c(c3)OCO4)n21,–,–,–,–
O=C(OCCCCN1C(=O)c2ccccc2C1=O)c1ccc(Br)o1,55,–,–,–
O=C(CSc1nnnn1-c1ccccc1)Nc1ccc(N2CCOCC2)c(Cl)c1,–,–,–,–
Cc1cccc(NC2=NCC(=O)N2CCc2ccccc2)c1,–,–,–,–
CC1Cc2ccccc2N1C(=O)CN1C(=O)COc2ccccc21 (stereo not given),–,–,–,–
C=CCN(CC(=O)NCc1ccccc1)C(=O)c1csnn1,–,73,–,–
CCCCN(CCCC)S(=O)(=O)c1ccc(C(=O)Nc2nnc(CSC)o2)cc1,–,–,–,–
CCNS(=O)(=O)c1cc(Br)ccc1OC,–,–,–,–
CC(=O)c1cccc(-n2nnnc2SCC(=O)N2CCCC2)c1,–,–,–,–
COc1cc(OC)cc(C(=O)N(Cc2nc(-c3cccc(C)c3)no2)C(C)C)c1,95,86,–,–
COC(=O)c1[nH]c2c(c1C)C(=O)CC(c1ccc(C)cc1)C2 (stereo not given),–,–,–,–
COC(=O)c1ccc(N2CCC(C)CC2)c(N)c1,–,60,–,–
Cc1csc(NC(=O)Cc2nn(C)c(=O)c3ccccc23)n1,–,–,–,–
SMILES,CYP2C9 inhib,CYP2C19 inhib,CYP2C19 activ,CYP2C9 activ
COc1ccc(NC(=O)CSc2nc3c(c(=O)[nH]2)CCC3)cc1OC,–,–,–,–
CCOC(=O)c1ccc(NC(=O)CCc2ccc(C)o2)cc1,55,–,–,–
CCCCCCOc1ccc(N2C(=O)CC(N3CCC(C(=O)OCC)CC3)C2=O)cc1 (stereo not given),–,–,–,–
O=C(Nc1cc2c(cc1Cl)OCCCO2)c1ccccc1,–,–,–,–
Cc1[nH]nc2c1C(c1ccc3c(c1)OCO3)C(C#N)=C(N)O2 (stereo not given),56.9,59.8,–,–
COc1ccccc1NC(=O)Cc1csc(N)n1,–,–,–,–
O=C(Nc1cccc(NC(=O)c2ccc(-c3cccc(Br)c3)o2)c1)c1ccco1,60,54,–,–
COc1ccc(CNC(=S)Nc2ccccc2C)cc1,–,98,–,–
CCC(CC)C1C(C#N)=C(N)Oc2n[nH]c(C)c21 (stereo not given),57.1,82.2,–,–
COc1ccc2c(CC#N)c[nH]c2c1,–,–,–,–
COCc1nc2ccccc2n1CCOc1ccccc1OC,–,60,–,–
Nc1ccccc1OCCOCCOCCOc1ccccc1N,60.3,74.6,–,–
O=C(Cn1cc(C(F)(F)F)ccc1=O)N1CCN(S(=O)(=O)c2ccc(Cl)cc2)CC1,–,–,–,–
Cc1ccc(-n2cc3c(-c4cccc(Br)c4)nnc(C)c3n2)cc1,91.6,76.7,–,–
Cc1cc(Cl)cc(C)c1OCCCCn1ccnc1,96,100,–,–
COc1ccc(Br)cc1C(=O)Nc1ccc(O)cc1,–,–,–,3.1
COc1ccc(N2CCN(C(=S)Nc3cccc(C)c3C)CC2)cc1,–,–,–,–
